Assay [1] relates to Wnt5a (protein binding on small-molecule microarray). As to the kind of experiment: small molecules binding Wnt5a protein – biophysical, small-molecule microarray, 635/667 nm fluorescence, primary screen (AID 1142).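 Also: fluorescence read at 667 nm with signal to noise per printed feature.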 The following applies: 635 nm fluorescence, higher = more signal.
Assay [2] can be described thus: ATP-based viability of Huh7 replicon cells – cell-based, CellTiter-Glo luminescence, basal, 48 h, cytotoxicity control for HCV replication inhibitor project, primary screen (AID 1143).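 Also: Huh7 hepatoma cells carrying a hepatitis C replication reporter with no stimulus; test concentration not given here.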 The note with it: higher = more signal, called active from +8 up or from −8 down. A general note: In antiviral work, replicon cells carry a viral genome segment that copies itself.
A short description of assay [3]: Pseudomonas biofilm growth suppression – PAO1 strain, BacTiter-Glo luminescence, LB-PBS, primary screen (AID 1144). The following applies: P. aeruginosa PAO1 biofilm, 12 h, higher = more signal.
Assay [4] in a line: basal CRE-LacZ reporter activity in PC12 – cell-based, unstimulated, primary screen (AID 1145). The note with it: no forskolin, luminescence, 4.5 h, higher = more signal, called active from +8 up or from −8 down.
A short description of assay [5]: forskolin-driven CRE-LacZ activity in PC12 – cell-based, CRE-LacZ reporter, forskolin-stimulated, primary screen (AID 1146).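 Also: PC12 cells with 6xCRE LacZ reporter stimulated by forskolin 10 µM; beta-galactosidase reporter signal reflecting CREB driven transcription.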 The note with it: luminescence, 4.5 h, higher = more signal, called active from +8 up or from −8 down.
Assay [6] has as its target Streptavidin (Streptomyces avidinii) (UniProt P22629). As to the kind of experiment: compounds binding control protein streptavidin – biophysical, small-molecule microarray, 635/667 nm fluorescence, artefact control for SMM compound annotation, primary screen (AID 1147).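 Also: signal reflects streptavidin binding to arrayed compounds as a control protein.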 The note with it: higher = more signal.
Assay [7] in a line: probe aInhba binding on compound microarray – biochemical, small-molecule microarray, 635/667 nm fluorescence, primary screen (AID 1148).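 Also: score merges 667nm spot fluorescence with signal-to-noise for antibody binding to printed compounds.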 The following applies: higher = more signal.
The target of assay [8] is Torsin-1A (Homo sapiens) (UniProt O14656). Description: TOR1A wild-type binding on microarray – cell lysate, small-molecule microarray, lysate, 635/667 nm, primary screen (AID 1149). The following applies: COS7 hTOR1A-WT lysate, 635 nm fluorescence, higher = more signal.
The target is the same in assay [9]. As to the kind of experiment: torsin A mutant lysate binding on microarrays – cell lysate, small-molecule microarray, COS7 lysate, 635/667 nm fluorescence, primary screen (AID 1150).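 Also: score pools 667 nm emission and signal to noise measuring lysate protein binding.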 The note with it: COS7 hTOR1A mutant lysate, 635 nm fluorescence, higher = more signal.
The test system of assay [10] is Sonic hedgehog protein (Shh). Description: Sonic hedgehog microarray binding compounds – biochemical, small-molecule microarray, 635/667 nm fluorescence, primary screen (AID 1151).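 Also: Shh protein binding to compounds spotted on small-molecule microarray slides; score combines spot fluorescence intensity with signal-to-noise across triplicate slides.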 The note with it: 635 nm fluorescence, higher = more signal.
A short description of assay [11]: optical density shifts of acrAB sulA E. coli – strain DRC41, OD650, 48 h, E. coli filamentation inducer project, primary screen (AID 1152).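 Also: E. coli MC1000 strain DRC41 lacking acrAB efflux pump and sulA.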 The following applies: higher = more signal, called active from +8 up or from −8 down.
Assay [12] is described as follows: probe aLefty1 binding on compound microarray – biochemical, small-molecule microarray, 635/667 nm fluorescence, primary screen (AID 1153).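 Also: score merges spot fluorescence with signal-to-noise ratio from the scanned slide images.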 The following applies: higher = more signal.
A short description of assay [13]: plasmodial surface anion channel blockers, osmotic lysis – cell-based, P. falciparum Indochina, OD700, 1 h, primary screen (AID 1154). The note with it: P. falciparum Indochina infected RBC osmotic lysis, higher = more signal, called active from +8 up or from −8 down.
Assay [14] is described as follows: plasmodial surface anion channel blockers, osmotic lysis – cell-based, P. falciparum Indochina, OD700, 2 h, primary screen (AID 1155).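 Also: lysis reports solute entry through the parasite surface anion channel PSAC.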 The note with it: P. falciparum Indochina infected erythrocytes, higher = more signal, called active from +8 up or from −8 down.
A short description of assay [15]: changes in parasitized red cell lysis, either direction – P. falciparum Indochina, OD700, 3 h, PSAC antagonist project, primary screen (AID 1156). The note with it: P. falciparum-infected erythrocytes, osmotic lysis, higher = more signal, called active from +8 up or from −8 down.
The nature of assay [16]: plasmodial surface anion channel blockers, osmotic lysis – cell-based, P. falciparum Indochina, OD700, 18 h, primary screen (AID 1157). The note with it: P. falciparum Indochina infected erythrocytes, osmotic lysis OD700, 18 h; higher = more signal, called active from +8 up or from −8 down.
The nature of assay [17]: S6 kinase pathway phospho-S6 level changes – cell-based, A549, cytoblot, luminescence, serum-stimulated, primary screen (AID 1158).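 Also: serum-stimulated A549 lung adenocarcinoma cells; signal is phosphorylated S6 detected by cytoblot immunostaining with HRP secondary.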 The following applies: 5 h, higher = more signal.
Assay [18] concerns the target NADPH oxidase 2 (Homo sapiens) (UniProt P04839). Description: compounds shifting NOX2 Amplex Red fluorescence – cell-based, HEK293-NOX2, PMA-stimulated, NOX inhibitor project, primary screen (AID 1159). Also: test concentration not given here. The note with it: 45 min, higher = more signal, called active from +8 up or from −8 down.
The target of assay [19] is NADPH oxidase 4 (Homo sapiens) (UniProt Q9NPH5). Description: compounds shifting NOX4 Amplex Red fluorescence – cell-based, HEK293-NOX4, tetracycline-induced, NOX inhibitor project, primary screen (AID 1160). The following applies: HEK293-NOX4, Amplex Red H2O2 fluorescence, 45 min; higher = more signal, called active from +8 up or from −8 down.
For assay [20], the target named is NADPH oxidase 5 (Homo sapiens) (UniProt Q96PH1). As to the kind of experiment: compounds shifting NOX5 Amplex Red fluorescence – cell-based, HEK293-NOX5, NOX inhibitor project, primary screen (AID 1161). The following applies: HEK293-NOX5, ionomycin, 45 min, higher = more signal.

Activity calls are given as the source filed them. Unless noted, no rule for the calls is given here.

NADPH oxidase 2 (Homo sapiens), sequence (P04839 whole entry, looked up): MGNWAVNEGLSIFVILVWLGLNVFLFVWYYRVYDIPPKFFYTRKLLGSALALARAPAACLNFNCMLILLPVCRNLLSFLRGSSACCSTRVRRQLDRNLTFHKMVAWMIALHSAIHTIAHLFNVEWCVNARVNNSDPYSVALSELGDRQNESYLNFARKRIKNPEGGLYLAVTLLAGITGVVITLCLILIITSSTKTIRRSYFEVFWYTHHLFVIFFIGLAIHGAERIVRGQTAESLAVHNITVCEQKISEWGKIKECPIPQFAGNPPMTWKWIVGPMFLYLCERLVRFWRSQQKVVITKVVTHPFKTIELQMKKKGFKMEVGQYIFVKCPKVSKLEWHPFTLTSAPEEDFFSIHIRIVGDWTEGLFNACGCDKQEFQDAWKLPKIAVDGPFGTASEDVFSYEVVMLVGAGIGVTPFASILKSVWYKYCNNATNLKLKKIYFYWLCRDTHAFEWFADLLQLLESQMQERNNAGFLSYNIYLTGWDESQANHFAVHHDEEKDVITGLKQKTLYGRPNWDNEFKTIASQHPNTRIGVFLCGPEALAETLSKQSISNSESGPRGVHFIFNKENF
Streptavidin (Streptomyces avidinii), sequence (P22629 whole entry, looked up): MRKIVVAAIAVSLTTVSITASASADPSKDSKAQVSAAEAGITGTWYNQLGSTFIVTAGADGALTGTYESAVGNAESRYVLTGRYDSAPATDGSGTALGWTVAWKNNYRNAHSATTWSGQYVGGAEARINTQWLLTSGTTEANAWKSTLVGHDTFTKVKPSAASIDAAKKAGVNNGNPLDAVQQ
Torsin-1A (Homo sapiens), sequence (O14656 whole entry, looked up): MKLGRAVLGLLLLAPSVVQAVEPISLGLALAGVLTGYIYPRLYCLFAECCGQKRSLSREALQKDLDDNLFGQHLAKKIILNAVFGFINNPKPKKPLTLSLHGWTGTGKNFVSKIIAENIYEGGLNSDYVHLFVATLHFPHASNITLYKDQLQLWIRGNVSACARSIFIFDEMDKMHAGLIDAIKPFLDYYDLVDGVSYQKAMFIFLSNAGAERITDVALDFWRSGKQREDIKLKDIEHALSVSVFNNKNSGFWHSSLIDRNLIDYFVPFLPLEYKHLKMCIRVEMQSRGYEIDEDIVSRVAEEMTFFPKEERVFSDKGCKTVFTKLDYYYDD
NADPH oxidase 5 (Homo sapiens), sequence (Q96PH1 whole entry, looked up): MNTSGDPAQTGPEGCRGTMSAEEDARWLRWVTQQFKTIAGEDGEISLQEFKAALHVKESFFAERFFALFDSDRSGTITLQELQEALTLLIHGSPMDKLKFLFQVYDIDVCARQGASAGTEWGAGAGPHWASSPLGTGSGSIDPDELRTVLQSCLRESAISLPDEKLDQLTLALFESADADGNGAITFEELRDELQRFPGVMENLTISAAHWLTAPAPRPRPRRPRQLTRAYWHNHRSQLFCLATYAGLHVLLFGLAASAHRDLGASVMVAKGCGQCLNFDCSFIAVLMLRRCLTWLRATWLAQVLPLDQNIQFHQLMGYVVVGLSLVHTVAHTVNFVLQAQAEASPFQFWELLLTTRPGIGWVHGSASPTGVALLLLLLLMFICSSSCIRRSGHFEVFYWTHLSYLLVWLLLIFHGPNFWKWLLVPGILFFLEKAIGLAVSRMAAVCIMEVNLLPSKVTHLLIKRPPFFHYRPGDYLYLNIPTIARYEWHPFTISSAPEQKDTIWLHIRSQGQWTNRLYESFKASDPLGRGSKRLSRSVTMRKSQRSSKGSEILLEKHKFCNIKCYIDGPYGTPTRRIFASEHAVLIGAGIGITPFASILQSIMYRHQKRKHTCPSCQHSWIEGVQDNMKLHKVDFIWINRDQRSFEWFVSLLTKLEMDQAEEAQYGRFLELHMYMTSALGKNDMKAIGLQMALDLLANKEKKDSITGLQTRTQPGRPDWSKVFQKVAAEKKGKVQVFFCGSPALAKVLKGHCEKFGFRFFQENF
NADPH oxidase 4 (Homo sapiens), sequence (Q9NPH5 whole entry, looked up): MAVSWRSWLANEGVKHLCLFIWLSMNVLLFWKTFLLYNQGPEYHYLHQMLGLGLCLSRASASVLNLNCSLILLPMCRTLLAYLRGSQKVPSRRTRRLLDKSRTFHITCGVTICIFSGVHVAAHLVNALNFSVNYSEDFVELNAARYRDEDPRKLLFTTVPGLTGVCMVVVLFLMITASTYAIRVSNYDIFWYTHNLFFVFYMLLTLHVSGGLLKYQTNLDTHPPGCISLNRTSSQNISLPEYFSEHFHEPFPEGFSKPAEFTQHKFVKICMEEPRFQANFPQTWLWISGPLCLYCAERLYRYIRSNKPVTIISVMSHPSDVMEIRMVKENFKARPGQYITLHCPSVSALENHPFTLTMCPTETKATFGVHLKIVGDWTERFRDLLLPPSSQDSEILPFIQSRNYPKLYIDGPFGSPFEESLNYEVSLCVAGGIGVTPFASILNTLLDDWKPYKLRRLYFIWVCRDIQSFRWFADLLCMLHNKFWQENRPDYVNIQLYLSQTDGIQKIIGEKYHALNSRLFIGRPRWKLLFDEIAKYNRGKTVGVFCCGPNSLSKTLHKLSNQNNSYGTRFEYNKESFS

For the compound `COC(=O)[C@H](C)NC(=O)[C@@H](C)CO`, the composite z-score in assay [1] is 0.174; in [6] it was 0.733; in assay [7], -0.0313; with Torsin-1A (Homo sapiens) [8] it was 0.927; with Torsin-1A (Homo sapiens) [9], 0.461; in [10], 0.575. The compound further yielded a composite z-score in [12] of 0.138. Also, the z-score in [2] was -0.76 (inactive); in assay [3] it was 0.06 (inactive); in [4], -0.432 (inactive); in assay [5] it was 0.17 (inactive); in assay [11], -0.534 (inactive); in [13], 0.295 (inactive). For the same compound, the z-score was 0.451 (inactive) in assay [14]; 0.372 (inactive) in assay [15]; 0.665 (inactive) in assay [16]; 0.656 in assay [17]; -0.371 (inactive) in assay [18]; -0.71 (inactive) in assay [19]. Further, in [20], the z-score came to 0.468.

Regarding `O=C1C[C@@H](O)[C@@H](O)[C@@H]2[C@@H]3C(=O)N(c4ccc(F)cc4F)C(=O)[C@@H]3CC[C@@H]12`, the composite z-score in [1] is -0.0711; in assay [6] it was 0.254; in [7] it was -0.0887; in the assay with Torsin-1A (Homo sapiens) [8], 0.243; with Torsin-1A (Homo sapiens) [9], 0.149; in assay [10] it was 0.786. Further, the composite z-score in assay [12] is -0.101. Moreover, the z-score in assay [2] is 0.988 (inactive); in [3] it was -0.356 (inactive); in assay [4] it was 0.792 (inactive); in assay [5], -0.0611 (inactive); in assay [11] it was -0.349 (inactive); in assay [13] it was -0.571 (inactive). The z-score in [14] is -0.0709 (inactive); in assay [15], -0.659 (inactive); in assay [16], -0.408 (inactive); in assay [17], -0.0159; in assay [18], -2.64 (inactive); in assay [19], 0.473 (inactive). In [20], the z-score is -0.457.

Turning to `CC(C)(C)N1C(=O)[C@H]2[C@H]3[C@H](O)[C@H](O)CC(=NOCc4ccccc4)[C@@H]3CC[C@H]2C1=O`, the composite z-score in assay [1] is 0.351; in assay [6], 0.33; in [7], -0.0986; with Torsin-1A (Homo sapiens) [8], 0.678; in the assay with Torsin-1A (Homo sapiens) [9], 0.119; in [10] it was 1.26. Also, the composite z-score in assay [12] is -0.0162. The z-score in assay [2] is -0.939 (inactive); in [3], 0.614 (inactive); in assay [4] it was 0.16 (inactive); in assay [5], 0.479 (inactive); in assay [11] it was 0.831 (inactive); in assay [13], 0.464 (inactive). The z-score in [14] is -1.53 (inactive); in [15] it was 0.877 (inactive); in assay [16], -2.27 (inactive); in assay [17], 0.581; in [18] it was -1.57 (inactive); in [19], 0.413 (inactive). In addition, the z-score in assay [20] stood at 0.791.

Consider `CC(C)CON=C1C[C@@H](O)[C@@H](O)[C@@H]2[C@@H]3C(=O)N(Cc4ccccc4)C(=O)[C@@H]3CC[C@@H]12`, for which the composite z-score is 0.0819 in assay [1]; -0.354 in assay [6]; -0.071 in assay [7]; 0.407 in the assay with Torsin-1A (Homo sapiens) [8]; 0.16 with Torsin-1A (Homo sapiens) [9]; 0.305 in [10]. The compound also displayed a composite z-score in assay [12] of 0.148. Moreover, the z-score in [2] is 0.674 (inactive); in assay [3] it was 0.579 (inactive); in [4], -0.203 (inactive); in assay [5], 0.462 (inactive); in assay [11], 0.102 (inactive); in assay [13], 0.252 (inactive). Moreover, the z-score in assay [14] was 0.227 (inactive); in assay [15], 0.65 (inactive); in [16], -0.0378 (inactive); in assay [17], 0.524; in assay [18], 1.39 (inactive); in assay [19] it was 0.387 (inactive). For the same compound, in assay [20], the z-score is -0.0393.

These data come from PubChem BioAssay.
